Compound activity: PubChem, National Center for Advancing Translational Sciences (NCATS)
In the library only some 2.2% were active in any assay of this set; here they are far more common.
HepG2 viability: kills HepG2 cells in TGF-b inhibitor counter-screen; HepG2 CAGA-GFP viability, ATP luminescence, 18 h; Potency, µM (doses to about 46.1 µM), for inactives: top-dose activity change, negative = cytotoxicity, usual class: cytotoxic; 410,000 compounds, 0.76% hits; AID 588856; note: potency is the fitted concentration of half-maximal effect
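CellTiter-Glo luminescence gave cytotoxicity after 18 hours at 37 degrees C. The cells were HepG2 CAGA-GFP in 1% FBS DMEM, stimulated with 500 pg/mL TGF-beta after compound addition. %Activity was normalised to no-cell wells (complete cell-killing) and DMSO (no toxicity), and curves were fitted and classified.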
mIDH1 inhibitor: blocks human mutant IDH1 R132H enzyme; O75874; IDH1-R132H enzyme, NADPH consumption, diaphorase/resazurin fluorescence; Potency, µM (top dose mostly 76.6 µM), for the others: at the top dose activity change, negative = inhibition, usual class: inhibitors; 390,000 compounds, 0.093% hits; AID 602179; note: potency is the fitted concentration of half-maximal effect; % is set by controls: 0 for no effect and ±100 for the full control effect; nearly all actives have a fitted effect of over 65% in size
Target sequence (O75874 whole entry R132H, stated change not applied): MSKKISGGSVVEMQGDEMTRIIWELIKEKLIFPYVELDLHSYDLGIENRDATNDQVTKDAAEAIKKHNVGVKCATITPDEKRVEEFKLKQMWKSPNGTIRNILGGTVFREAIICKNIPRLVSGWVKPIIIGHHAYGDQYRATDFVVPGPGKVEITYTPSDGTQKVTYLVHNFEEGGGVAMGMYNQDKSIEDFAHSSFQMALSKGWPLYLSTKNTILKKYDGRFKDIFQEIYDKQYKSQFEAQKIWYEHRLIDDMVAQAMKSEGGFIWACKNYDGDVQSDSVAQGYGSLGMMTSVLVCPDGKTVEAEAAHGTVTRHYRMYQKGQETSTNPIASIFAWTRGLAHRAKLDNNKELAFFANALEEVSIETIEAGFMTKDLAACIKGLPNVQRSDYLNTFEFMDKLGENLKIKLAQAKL
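IDH1-R132H (0.5 ug/mL) preincubated 30 min with compound, then NADPH (0.016 mM) and alpha-KG (2 mM) added; 80 min at RT, pH 7.5. Remaining NADPH coupled via diaphorase/resazurin to fluorescence (540/590 nm); concentration-response curves normalized to no-enzyme control.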
TGFb inhibitor: inhibitors of TGF-b signaling; HepG2 CAGA-GFP TGF-b/SMAD3 reporter, GFP fluorescence, 18 h; TGF-beta stimulated, 500 pg/mL final; Potency, µM (doses to about 46.1 µM), inactives show at the top dose activity, negative = inhibition, actives largely listed as inhibitors; 410,000 compounds, 1.2% hits; AID 588855; note: potency is the fitted concentration of half-maximal effect; % is set by controls: 0 for no effect and ±100 for the full control effect; nearly all actives have a fitted effect of over 65% in size
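Inhibition was scored as loss of TGF-beta-induced (500 pg/mL final, 18 hours, 37 degrees C) GFP in HEPG2 cells carrying a CAGA-GFP reporter, in DMEM with 1% FBS. Well GFP was summed per cell; Activity was normalised to unstimulated and stimulated DMSO wells, then concentration-response fitting.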
ATXN viability: reduces viability in counter-screen for ATXN expression inhibitors; Potency, µM (titrated, usually from 56.7 µM), actives largely listed as cytotoxic; AID 651635; S2 cells (HEK-293 line with an ATXN2-luciferase reporter) viability, CellTiter-Fluor protease fluorescence, 24 h; 400,000 compounds, 0.49% hits; note: potency is the fitted concentration of half-maximal effect; nearly all actives have a fitted effect of over 40% in size
LDHA block: blocks human lactate dehydrogenase A; purified LDHA, NADH/diaphorase-resazurin fluorescence; hits give low values; activity change, % (values are at about 110 or 230 µM); P00338; 480,000 compounds, 0.15% hits; in the data active = activity change below about -30%; inconclusive = mostly about -25% to -30%;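 note: plate controls were DMSO wells for no effect and wells without enzyme for full effect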
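Resorufin fluorescence (ex540/em590), read at 0 and 20 min after diaphorase/resazurin addition, reports the NADH left after a 5 min room-temperature reaction of 2 nM human LDH5 with 0.06 mM NADH and 0.2 mM pyruvate.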
ATXN2 expr inh: inhibitors of ATXN2 expression. HEK-293 ATXN2-luciferase reporter, luminescence, 24 h. Potency, µM (series often up to 57 µM), without a hit: top-dose activity change, negative = inhibition, usual class: inhibitors. 360,000 compounds, 0.72% hits; note: potency is the fitted concentration of half-maximal effect; % is set by controls: 0 for no effect and ±100 for the full control effect; nearly all actives have a fitted effect of over 55% in size
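ATXN2-luciferase reporter cells (luciferase flanked by upstream and downstream ATXN2 gene portions) were treated 24 h at 37 °C with compounds at up to 57 uM. SteadyGlo luminescence gave expression; GF-AFC fluorescence gave viability.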
Active calls of the source: *; ! = not confirmed by another sample. Unless noted, calls come from the whole dose curve; as a rule, active = well fitted curve in the direction sought with a large enough effect; inconclusive = small, poorly fitted or top-dose-only effect, or another doubt; inactive = no such curve, though single readings can be large; an effect the other way counts as inactive or inconclusive.

CSc1cccc(NC(=O)C(=O)NCc2ccccc2)c1 was read as HepG2 viability 9.4%, mIDH1 inhibitor 0.0%, TGFb inhibitor -9.3%, ATXN viability inactive, LDHA block -0.3 and ATXN2 expr inh -16.7%.
For COc1ccc(-c2cnc(N)nc2-c2ccc(OCc3ccccc3)cc2O)cc1 the results were HepG2 viability -29.4%, mIDH1 inhibitor 0.9%, TGFb inhibitor 12.6µM*, ATXN viability inactive, LDHA block 8.0 and ATXN2 expr inh -7.0%.
`CCN1/C(=C/c2cccc[n+]2C)Sc2ccc(OC)cc21` gave HepG2 viability -18.3%, mIDH1 inhibitor 3.3%, TGFb inhibitor 3.98µM*, ATXN viability inactive and LDHA block -11.4.
CC(C)Cn1c(SCC(=O)N2CCc3ccccc3C2)nc2cc(Cl)ccc2c1=O was read as HepG2 viability -17.6%, mIDH1 inhibitor inconclusive, TGFb inhibitor 14.6%, ATXN viability inactive, LDHA block -6.2 and ATXN2 expr inh 1.0%.
`Cc1ccc(C(=O)Nc2cccc(C(=O)O)c2)cc1S(=O)(=O)N1CCCCC1` gave HepG2 viability -11.5%, mIDH1 inhibitor 0.6%, TGFb inhibitor -7.1%, ATXN viability inactive, LDHA block -0.5 and ATXN2 expr inh 12.6µM*.
For Cc1ccc2nc(-c3ccc(NC(=O)CCS(=O)(=O)c4ccccc4)cc3)sc2c1 the results were HepG2 viability -23.9%, mIDH1 inhibitor -11.7%, TGFb inhibitor -6.1%, ATXN viability inactive, LDHA block -0.6 and ATXN2 expr inh -23.7%.
For c1ccc(C[C@H]2CN=C(Nc3ccccc3)N2CC2CCC2)cc1 the results were HepG2 viability -11.9%, mIDH1 inhibitor -8.8%, TGFb inhibitor 7.2%, ATXN viability inactive, LDHA block -3.3 and ATXN2 expr inh -17.5%.
`O=C1C=C(c2c(O)ccc3ccccc23)c2ccccc2C1=O` gave HepG2 viability 12.6µM*, mIDH1 inhibitor 24.2%, TGFb inhibitor 2.82µM*, LDHA block 44.6 and ATXN2 expr inh 15.8µM*.
Screening Nc1ccc(C(=O)N/N=C/c2cn(Cc3ccccc3)c3ccccc23)cc1 returned HepG2 viability -0.5%, mIDH1 inhibitor 2.9%, TGFb inhibitor 2.82µM*, ATXN viability inactive, LDHA block 0.6 and ATXN2 expr inh -18.3%.
CN(C)[C@@H](CCOc1cccc2ccccc12)c1ccccc1 was read as ATXN viability inconclusive and ATXN2 expr inh 31.6µM*!.
Screening Cc1cc(C)cc(NC(=O)C2CC23CCN(Cc2ccc4ncccc4c2)CC3)c1 (centres undefined) returned ATXN viability inactive.
`CCN(c1ccccc1)S(=O)(=O)c1ccc(C(=O)N(CCCN(C)C)c2nc3cc4c(cc3s2)OCO4)cc1` gave HepG2 viability -107.9%, mIDH1 inhibitor -1.8%, TGFb inhibitor 22.4µM*, ATXN viability inactive, LDHA block -2.0 and ATXN2 expr inh inconclusive.
For O=C(Cc1ccccc1[N+](=O)[O-])NNC(=O)c1cccs1 the results were HepG2 viability -21.1%, mIDH1 inhibitor -12.5%, TGFb inhibitor -6.6%, ATXN viability inactive and LDHA block -3.3.
Screening COc1ccc(C)c2sc(N(CCN(C)C)C(=O)/C=C/c3cccs3)nc12 returned HepG2 viability 11.2µM*, mIDH1 inhibitor 17.2%, TGFb inhibitor inconclusive, ATXN viability inconclusive, LDHA block -0.3 and ATXN2 expr inh inconclusive.
`CCOc1ccc(S(=O)(=O)NCCc2c(C)[nH]c3c(Cl)cccc23)cc1C` gave HepG2 viability 17.8µM*, mIDH1 inhibitor -4.2%, TGFb inhibitor 15.8µM*, ATXN viability inactive, LDHA block 1.3 and ATXN2 expr inh inconclusive.
Screening O=C1c2[nH]nc(-c3ccccc3O)c2C(c2ccc(Cl)cc2)N1CCc1ccccc1 (centres undefined) returned HepG2 viability -91.5%, mIDH1 inhibitor -17.3%, TGFb inhibitor 20µM* and LDHA block -2.9.
`CCc1ccccc1-n1nnc(-c2nsc(NC(=O)c3ccc(C)c(C)c3)n2)c1C` gave HepG2 viability -39.8%, mIDH1 inhibitor -0.5%, TGFb inhibitor 10µM* and LDHA block -19.9.
For Cc1cccc(NC(=O)CSc2nc3ccccc3c3nc(CCn4cncc4C)nn23)c1 the results were HepG2 viability 12.6µM*, mIDH1 inhibitor 13.8%, TGFb inhibitor inconclusive, LDHA block -0.1 and ATXN2 expr inh inconclusive.
Screening CCOC(=O)C1=C(C)c2ccccc2N(C(=O)OC)C1(C)C(=O)OCC (centres undefined) returned HepG2 viability -77.8%, mIDH1 inhibitor -5.1%, TGFb inhibitor 12.6µM*, LDHA block 1.9 and ATXN2 expr inh inconclusive.
`O=C(CNC(=O)C1COc2ccccc2O1)N/N=C/c1ccc([N+](=O)[O-])cc1` (centres undefined) gave HepG2 viability -12.6%, mIDH1 inhibitor 1.2%, TGFb inhibitor inconclusive, ATXN viability inactive, LDHA block -0.2 and ATXN2 expr inh -13.8%.
`CCOCCn1c(-n2nc(C)c(C)c2C)nc2c1c(=O)[nH]c(=O)n2C` gave LDHA block 4.8.
For CC(C)C(C)NC(=O)CSc1ccc2ccccc2n1 (centres undefined) the results were LDHA block -32.3*.
Screening Cc1ccc(-n2c(C)cc(/C=N/NC(N)=S)c2C)cc1 returned HepG2 viability 5.3%, mIDH1 inhibitor -7.6%, TGFb inhibitor 0.0%, ATXN viability inactive, LDHA block -2.2 and ATXN2 expr inh 26.2%.
`COC(=O)c1c[nH]c2c1-c1cc(C(=O)OCc3ccccc3)n(S(=O)(=O)c3ccc(C)cc3)c1C(=O)C2=O` gave HepG2 viability 0.562µM*, mIDH1 inhibitor 14.6%, TGFb inhibitor 0.447µM*, ATXN viability inconclusive, LDHA block 32.2 and ATXN2 expr inh inconclusive.
Screening O=C(NCCc1cccs1)C1CCN(c2ccc(C(F)(F)F)cn2)CC1 returned LDHA block -30.6*.
S=C(NCCCN1CCOCC1)N1CCN(c2nc(-c3ccccc3)cs2)CC1 was read as HepG2 viability -27.9%, mIDH1 inhibitor -6.5%, TGFb inhibitor -18.7%, ATXN viability inactive, LDHA block -11.4 and ATXN2 expr inh inconclusive.
Screening CCc1nnc(N/N=C/c2cc(Br)c(O)cc2O)n1N returned HepG2 viability 10µM*, mIDH1 inhibitor 20.0%, TGFb inhibitor 7.94µM*, ATXN viability inactive, LDHA block 7.7 and ATXN2 expr inh -31.0%.
`N#C/C(=C/c1ccc(-c2ccc([N+](=O)[O-])cc2)o1)C(=O)Nc1nc(-c2cccs2)cs1` gave HepG2 viability -8.5%, mIDH1 inhibitor -6.8%, TGFb inhibitor -1.5%, ATXN viability inactive, LDHA block 2.3 and ATXN2 expr inh 3.0%.
